Molecules are shown by their SMILES. Out of some 190,000 compounds screened, about 810 (0.43%) were called active. This is one part of a sample in which actives are shown more often than they occur. Cut-off read from the data, not from the text of the source: active = inhibition above about 50%; inactive = the rest.

One may read the inhibition as the relative decrease from the control value, in per cent.

Chain of Mannose-6-phosphate isomerase (Homo sapiens) (P34949 whole entry, looked up): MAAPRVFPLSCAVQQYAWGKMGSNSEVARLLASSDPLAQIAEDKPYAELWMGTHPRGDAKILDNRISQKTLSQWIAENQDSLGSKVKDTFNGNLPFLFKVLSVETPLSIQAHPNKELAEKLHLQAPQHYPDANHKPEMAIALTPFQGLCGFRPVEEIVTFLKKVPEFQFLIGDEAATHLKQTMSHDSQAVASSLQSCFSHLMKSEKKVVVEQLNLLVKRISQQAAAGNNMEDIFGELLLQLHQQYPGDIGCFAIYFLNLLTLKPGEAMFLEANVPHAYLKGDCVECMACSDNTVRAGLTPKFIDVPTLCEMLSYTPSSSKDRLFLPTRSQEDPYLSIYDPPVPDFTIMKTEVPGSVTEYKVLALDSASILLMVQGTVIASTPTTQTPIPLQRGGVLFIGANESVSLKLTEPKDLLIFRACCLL

The assay addresses Mannose-6-phosphate isomerase (Homo sapiens) (UniProt P34949). The assay can be described thus: inhibitors of human PMI, primary screen, biochemical, fluorescence intensity, coupled assay (AID 1209).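 Note: plate controls were DMSO vehicle for no effect and wells lacking substrate for full effect.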 To be noted: purified PMI enzyme, at 20 µM, active compounds read high.
For `COc1ccc(Cc2nnc(N)s2)cc1OC`, the inhibition was -1.6% (inactive).

On to `O=C1/C(=C/c2cccnc2)SC(=NCc2ccccc2)N1Cc1ccccc1`, for which the inhibition is 7.3% (inactive).

Turning to `Oc1ccc(CN2CCN(c3ccccc3)CC2)c2cccnc12`, the inhibition is 35.3% (inactive).

For `O=[N+]([O-])c1ccccc1NC(=S)N/N=C/c1ccc(O)c(O)c1`, the inhibition was 54.1% (active).

Regarding `COCCNC(=O)c1ccc(CN2CCOCC2)cc1`, the inhibition was -8.4% (inactive).

As to `CC1=C(C(=O)Nc2ccccc2C)C2(CCCCC2)C(C(N)=O)C(=S)N1` (stereo not given), the inhibition is -53.8% (inactive).

Take `COc1ccc(-c2nc(CSCC(=O)NC3CCCc4ccccc43)c(C)o2)cc1` (stereo not given): the inhibition was 7% (inactive).

`O=C(O)/C(=C/c1ccco1)c1ccccc1`: the inhibition is -8% (inactive).

On to `Cc1ccc(C(=O)c2ccccc2C(=O)OCC(=O)NCC2CCCO2)cc1` (stereo not given), for which the inhibition is 1.4% (inactive).

Take `CC1CCc2c(sc(NC(=O)COC(=O)c3ccc(O)cc3)c2C#N)C1` (stereo not given): the inhibition was 2.3% (inactive).

For the molecule `CCc1ccc(S(=O)(=O)/N=C2\C=CC(=O)c3ccccc32)cc1`, the inhibition is 6.9% (inactive).

Turning to `O=C(CCN1CCOCC1)c1ccc(Br)cc1`, the inhibition is 60.4% (active).

On to `CCOC(=O)c1c(C)oc2c1C(=O)c1ccccc1C2=O`, for which the inhibition was -48.2% (inactive).

Take `COc1ccccc1/C=N/Nc1cc(N(C)C)nc(N(C)C)n1`: the inhibition is 60.4% (active).

For the molecule `COc1ccc(S(=O)(=O)N2CCOCC2)cc1OC`, the inhibition was -10.5% (inactive).

With `CCOc1ccccc1C1CC(=O)NC(SCC(=O)Nc2nccs2)=C1C#N` (stereo not given), the inhibition was -8.2% (inactive).

Consider `CCSc1c(-c2ccccc2)nc2c(C)cccc2c1C(=O)O`, for which the inhibition was 4.5% (inactive).

With `FC(F)Oc1cccc(NC(=S)N2CCN(c3ccccn3)CC2)c1`, the inhibition is 65.6% (active).

For `COC(=O)c1cc(O)c(O)c(O)c1`, the inhibition is 34% (inactive).

On to `COc1ccc(C(=O)COC(=O)c2cccnc2Cl)c(OC)c1`, for which the inhibition was 0.1% (inactive).

Regarding `CCOC(=O)Cc1cnc(N)s1`, the inhibition is 2.1% (inactive).

As for `CCOc1ccccc1NC(=O)C1CCN(S(=O)(=O)c2c(C)noc2C)CC1`, the inhibition is 5.5% (inactive).

Consider `COc1cccc(N(CC(=O)N2CCN(C)CC2)S(=O)(=O)c2ccccc2)c1`, for which the inhibition is 2.4% (inactive).

`CC(C)(C)NC(=O)COc1ccc(CNc2ccc3[nH]c(=O)[nH]c3c2)cc1`: the inhibition was 62.2% (active).

As to `O=C(Nc1ccc(Cl)cc1)NC1CCCc2ccccc21` (stereo not given), the inhibition is 2.6% (inactive).

For the molecule `Oc1ccccc1-c1csc(-c2ccccc2)n1`, the inhibition is 12.8% (inactive).

For `CCS(=O)(=O)c1ccc2oc(Nc3ccc(C(C)(C)C)cc3)nc2c1`, the inhibition is 15.9% (inactive).

On to `COc1ccc(-c2ccc(C(=O)O)o2)c([N+](=O)[O-])c1`, for which the inhibition was 73.7% (active).

As for `CCN(CC)S(=O)(=O)c1ccc(NC(=O)c2cc(-c3cccs3)nc3ccccc23)cc1`, the inhibition was -4.8% (inactive).

With `CCN1C(=O)c2cccc3c(S(=O)(=O)Nc4ccccc4)ccc1c23`, the inhibition was -1% (inactive).

As to `COc1cccc(C=Nc2cc(C)on2)c1O`, the inhibition was 13.5% (inactive).

Turning to `Cc1cc(=O)c(C(=O)O)cn1Nc1ccc(F)cc1`, the inhibition is -5.7% (inactive).

Turning to `C/C(=N\O)C(=O)C(CN1CCCCC1)CN1CCCCC1`, the inhibition was 52.4% (active).

Turning to `O=c1cc(-c2ccc(O)cc2)oc2cc(O)c(C3OC(CO)C(O)C(O)C3O)c(O)c12` (stereo not given), the inhibition was 7.9% (inactive).

Consider `CCOC(=O)c1sc(NC(=O)CSc2nnc(Cc3ccccc3)o2)c(C#N)c1C`, for which the inhibition is 72.4% (active).

With `COC(=O)c1ccc2c(c1)C(=O)/C(=C/c1ccc(O)cc1)O2`, the inhibition is 8% (inactive).

Consider `CCCOc1ccc(C2NC(=S)NC(C)=C2C(=O)c2ccccc2)cc1OC` (stereo not given), for which the inhibition is -34.6% (inactive).

For the molecule `CC(=O)Nc1ccc(S(=O)(=O)N2CCN(C(=O)c3cccnc3)CC2)cc1`, the inhibition is 17.8% (inactive).

Regarding `COc1ccc(NS(=O)(=O)c2ccc(N3CCOCC3)c(NC(=O)c3ccccc3Cl)c2)cc1`, the inhibition is -2.5% (inactive).

Take `O=c1[nH]c2ccc(N=Cc3c(O)ccc4cc(Br)ccc34)cc2[nH]1`: the inhibition is 64.6% (active).

For the molecule `O=C(NCCc1ccccc1)c1ccccc1NC(=O)C1CC=CCC1C(=O)O` (stereo not given), the inhibition was 5.2% (inactive).

As for `COc1ccc(C[C@H]2CN3C(=NC[C@@H]3C(C)C)N2CCNC(=O)CCC2CCCCC2)cc1`, the inhibition was 7.4% (inactive).

In the case of `O=C(Nc1cccc(S(=O)(=O)Nc2ccc(Cl)cc2)c1)c1ccc(Cl)nc1`, the inhibition is 15.9% (inactive).

Turning to `CC(NC(=O)/C=C/c1ccco1)c1nc2ccccc2n1Cc1c(Cl)cccc1Cl` (stereo not given), the inhibition was -4.3% (inactive).

With `CC(=O)Nc1cccc(Oc2ncnc3scc(-c4ccc(C(C)C)cc4)c23)c1`, the inhibition was 12.9% (inactive).

Turning to `O=C(COc1ccccc1Cl)NC(=S)Nc1ccc(CN2CCOCC2)cc1`, the inhibition is 17.4% (inactive).

`NC(=O)c1c(NC(=O)CCCn2cnc([N+](=O)[O-])n2)sc2c1CCCC2`: the inhibition is 55.6% (active).

Regarding `O=C(Cn1cnc2ccccc2c1=O)NCc1ccc2c(c1)OCO2`, the inhibition is 2% (inactive).

With `O=c1c2sc(-c3ccccc3)cc2nc2n1CCC2`, the inhibition was -4.9% (inactive).

In the case of `Fc1ccc2nc(N3CCCC3)sc2c1`, the inhibition was 8.5% (inactive).

Turning to `COc1cc(C(=O)O/N=C2\C=CC(=O)C(C)=C2)cc(OC)c1OC`, the inhibition is 50.7% (active).

Regarding `COc1ccc(C2c3c(oc4ccc(C)cc4c3=O)C(=O)N2c2cc(C)ccn2)cc1OC` (stereo not given), the inhibition is 30.5% (inactive).

As for `Cc1ccccc1N=Cc1c(O)n(-c2nccs2)c(=O)c2ccccc12`, the inhibition is 0.5% (inactive).

Turning to `COc1ccccc1OCC(=O)Nc1ccc(O)cc1C(=O)O`, the inhibition was -4% (inactive).

As to `Nn1c(SCC(=O)Nc2ccc3c(c2)OCO3)nnc1C1CC1`, the inhibition was 5.7% (inactive).

Take `CN(C)/C=N/c1ncc(C(=O)c2ccc(Cl)cc2)s1`: the inhibition is 0.8% (inactive).

On to `Cc1cc(C)n(C(=O)c2c([N+](=O)[O-])c(C)nn2C)n1`, for which the inhibition is 1.5% (inactive).

Regarding `CC(=O)c1c(O)c(C)c(-c2ccccc2)n(-c2ccccc2)c1=O`, the inhibition was 2.2% (inactive).

In the case of `COc1ccc(C(=O)NCc2ccccc2)cc1Br`, the inhibition is 1.4% (inactive).

For `CC(C)c1ccc(C2CC(=O)N3CN(C)CSC3=C2C#N)cc1` (stereo not given), the inhibition is 40.6% (inactive).

For `COc1ccc(NC(C)C(=O)N/N=C/c2cc(Br)ccc2OC)cc1` (stereo not given), the inhibition is 11.5% (inactive).

Take `CCn1c(COc2ccccc2OC)nnc1SCC#N`: the inhibition was 5.9% (inactive).

Regarding `Cc1ccc(NC2=CC(=O)CC(c3ccccc3)C2)cc1` (stereo not given), the inhibition is 7.6% (inactive).

As for `Cc1ccc(NS(=O)(=O)c2cc(NC(=O)c3ccc4c(c3)NC(=O)CS4)ccc2Cl)c(C)c1`, the inhibition is 59.3% (active).

Turning to `C=CCn1c(C)nc2ccccc2c1=O`, the inhibition was 10% (inactive).

As for `O=C(CN1C(=O)c2cccc3cccc(c23)C1=O)N1CCOCC1`, the inhibition is 24.7% (inactive).

`COC(=O)c1ccc[n+](CC(=O)c2ccc(Br)cc2)c1`: the inhibition is -34.8% (inactive).

For `CC(=O)c1cccc(NC(=O)NNC(=O)CCC(=O)Nc2ccc(C)c(C)c2)c1`, the inhibition is -12% (inactive).

Turning to `COc1ccc(NC(=S)Nc2ccc3snnc3c2)cc1`, the inhibition is 25% (inactive).

Regarding `COC(=O)c1nn(-c2ccccc2)c(=O)cc1Oc1ccc(Cl)cc1`, the inhibition was -15.5% (inactive).

Turning to `COc1ccc2nc(NC(=O)CNS(=O)(=O)c3cccs3)sc2c1`, the inhibition is 1.5% (inactive).

In the case of `COCCCNC(=S)N/N=C/c1ccc(N(C)C)cc1`, the inhibition is 1% (inactive).

In the case of `S=c1[nH]nc(C2CCCCC2)n1/N=C/c1ccco1`, the inhibition was -1.6% (inactive).

Regarding `COc1cc(OC)c(C2CC(=O)N3CN(c4ccccc4)CSC3=C2C#N)cc1OC` (stereo not given), the inhibition is 41.2% (inactive).

In the case of `COc1ccc(Br)cc1C1CC(=O)N2CN(Cc3ccccc3)CSC2=C1C#N` (stereo not given), the inhibition is 34.2% (inactive).

Regarding `CCOC(=O)c1c(NC(=S)Nc2cc([N+](=O)[O-])ccc2OC)sc2c1CCCCC2`, the inhibition is 28.1% (inactive).

On to `CN(C)S(=O)(=O)c1cccc(C(=O)NCCc2ccccc2)c1`, for which the inhibition is 3.3% (inactive).

Take `COc1cc2c(cc1O)CC[C@@H]1[C@@H]2CC[C@]2(C)[C@@H](O)CC[C@@H]12`: the inhibition was 1.7% (inactive).

`CCc1ccccc1NC(=O)c1cc(C2CC2)on1`: the inhibition is -4.9% (inactive).

Consider `CC(=O)N1N=C(c2cccc(Cl)c2)OC1c1cccc([N+](=O)[O-])c1` (stereo not given), for which the inhibition is 10.4% (inactive).

Take `c1ccc2[nH]c(SN3CCOCC3)nc2c1`: the inhibition was 94.5% (active).

With `Cc1cc(C(=O)N/N=C/c2cccc([N+](=O)[O-])c2O)n[nH]1`, the inhibition was 52.3% (active).

On to `O=c1oc2ccccc2c(O)c1C=NCc1ccccn1`, for which the inhibition is 5.9% (inactive).

Take `O=C(Nc1nccs1)NC1CCCCC1`: the inhibition was -3% (inactive).

As for `Cc1ccc(NC(=O)CSc2n[nH]c(-c3ccco3)n2)c(C)c1`, the inhibition is -4% (inactive).

For `Nc1nc(NC(=O)/C=C\C(=O)O)nn1-c1ccccc1`, the inhibition is -12.4% (inactive).

As for `COCC(=O)N(C)c1nnc(-c2cnccn2)s1`, the inhibition is -3.9% (inactive).

For the molecule `Cc1c(Br)c(=O)oc2c(Br)c(O)c(O)cc12`, the inhibition is 12.8% (inactive).

On to `COCc1cc(CN2CCCC2)c(O)c2ncccc12`, for which the inhibition was 41% (inactive).

`c1ccc2sc(NCC3CCCO3)nc2c1` (stereo not given): the inhibition is -11.7% (inactive).

Take `O=C(CSc1nc(-c2ccccc2)nc2ccccc12)Nc1cccc(C(=O)O)c1`: the inhibition is 20.6% (inactive).

Take `CS(=O)(=O)N1CCN(c2ccc(NC(=O)CSc3nnc(-c4ccco4)o3)cc2)CC1`: the inhibition was -8.2% (inactive).

As for `COc1ccc([C@@H]2C[C@H]3CN(c4ccccc4)C(=O)[C@]34CCCN24)c(OC)c1OC`, the inhibition was -8.3% (inactive).

In the case of `CCCCN(C(=O)c1ccc(S(=O)(=O)N(C)C)cc1)c1nc2ccccc2s1`, the inhibition was 11.7% (inactive).

As for `Cn1c(NC(=O)Cc2cccc3ccccc23)cc(=O)n(C)c1=O`, the inhibition was 7.2% (inactive).

With `CCC[n+]1c(C)sc2c3c(ccc21)CCCC3`, the inhibition is 22.9% (inactive).

Take `Cc1nn(C)c(C)c1C1C(C#N)=C(N)OC2=C1C(=O)CC(C)(C)C2` (stereo not given): the inhibition was -1.4% (inactive).

Turning to `Cc1ccccc1-n1nnnc1SCc1ncc(-c2ccccc2)o1`, the inhibition is 5.3% (inactive).

Turning to `CCCCOc1ccc(CSc2nnc(C)n2N)cc1[N+](=O)[O-]`, the inhibition was -8.7% (inactive).

For the molecule `COc1ccc(N2C(=O)CC(Sc3ncn[nH]3)C2=O)c(OC)c1` (stereo not given), the inhibition was 73.4% (active).

Source of the values: PubChem BioAssay AID1209 (Sanford-Burnham Center for Chemical Genomics, 2008).
